Source: PubChem
GLD-1 RNA inh – GLD-1-TGE RNA interaction inhibition (C. elegans); purified GLD-1 + fluorescein TGE RNA, fluorescence polarization; AID 2280; hit rate 0.44% among 320,000; inhibition, % at 5.96 µM;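 active = percent inhibition above a per-plate cutoff, the plate mean of test compounds plus 3 SD, cut at about 30% in these data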;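 also: 0% = DMSO wells with GLD-1 and probe and 100% = wells lacking GLD-1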
Mcl-1 Bim block – human Bim-Mcl-1 interaction inhibition; Q07820; Bead-based flow cytometry, Bim peptide-Mcl-1 binding; inhibition, % at 10 µM; hit rate 0.1% among 190,000; AID 1009; in the data active = inhibition above about 40%;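 also: 0% = no compound tracer wells and 100% = peptide blocker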
Target sequence (Q07820 whole entry, looked up): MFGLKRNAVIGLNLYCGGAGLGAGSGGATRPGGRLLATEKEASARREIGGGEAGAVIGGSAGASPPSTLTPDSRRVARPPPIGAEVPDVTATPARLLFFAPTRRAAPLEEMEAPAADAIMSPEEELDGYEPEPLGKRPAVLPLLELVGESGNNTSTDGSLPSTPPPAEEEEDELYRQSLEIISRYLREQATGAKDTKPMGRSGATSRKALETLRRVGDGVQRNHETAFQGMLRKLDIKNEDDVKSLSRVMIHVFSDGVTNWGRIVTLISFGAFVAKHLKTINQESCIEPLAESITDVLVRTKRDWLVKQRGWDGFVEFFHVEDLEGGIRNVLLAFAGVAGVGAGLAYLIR
Mcl1 Bid PPI – Mcl-1/Bid interaction inhibition | Q07820 | TR-FRET Mcl-1/Bid-Dy647 peptide binding, 1536-well | inhibition, % at 21.7 µM | hit rate 0.97% among 220,000 | AID 1021;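 active = compounds that cut the binding signal by more than half at the single screening dose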;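 also: His-tagged Mcl-1 with europium anti-His antibody binding Bid BH3 peptide; 0% = Mcl-1 plus peptide wells and 100% = peptide-only wells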
BCLXL inh – inhibitors of human Bcl-xL | Q07817 | GST-Bcl-xL / FITC-Bim BH3 peptide fluorescence polarization | inhibition, % at 10.9 µM | hit rate 0.7% among 320,000;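 active = inhibition above the mean of all tested compounds plus 3 SD, cutoff set per campaign, cut at about 30% in these data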;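 also: 0% = DMSO wells and 100% = unlabeled Bim-BH3 peptide competitor; inhibitors lower millipolarization by displacing the labeled peptide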
Target sequence (Q07817 whole entry, looked up): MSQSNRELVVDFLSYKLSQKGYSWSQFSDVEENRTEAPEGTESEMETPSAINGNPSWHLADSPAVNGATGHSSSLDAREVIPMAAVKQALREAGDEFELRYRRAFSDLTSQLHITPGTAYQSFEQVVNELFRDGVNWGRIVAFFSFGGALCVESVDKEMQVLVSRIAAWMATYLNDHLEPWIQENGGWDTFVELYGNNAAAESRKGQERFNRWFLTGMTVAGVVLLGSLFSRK
Mcl1 Noxa PPI – disrupts binding of human Mcl-1 to Noxa peptide; AID 1022; hit rate 1.5% among 220,000; inhibition, % at 21.7 µM; TR-FRET Mcl-1/Noxa peptide binding, 2 h;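 active = compounds that cut the protein-peptide binding signal by more than 50% relative to plate controls in a single-dose test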;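 also: His-tagged Mcl-1 with rhodamine Noxa BH3 peptide and terbium anti-His antibody; 0% = Mcl-1 plus Noxa peptide wells and 100% = peptide-only wells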
MCL1-BIM inh – disrupts human MCL1 binding to BIM-BH3 peptide. Q07820. GST-MCL1 / FITC-Bim-BH3 fluorescence polarization. inhibition, % at 10.9 µM. hit rate 0.68% among 320,000. AID 2057;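 active = inhibition above the mean inhibition of all tested compounds plus 3 SD, set per campaign, cut at about 40% in these data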;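 also: 0% = DMSO wells and 100% = unlabeled Bim-BH3 peptide control; higher means more loss of mP so more displacement of Bim peptide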
* hit, by the source's call; · = no result shown. Most compounds without a hit are left out; they make up all but 2.3% or so of the library.

SMILES	GLD-1 RNA inh	Mcl-1 Bim block	Mcl1 Bid PPI	BCLXL inh	Mcl1 Noxa PPI	MCL1-BIM inh
O=c1[nH]c(-c2ccc(F)cc2)nc2c1sc(=S)n2-c1ccccc1	-27	-4	-6	8	48	7
CC(C)c1ccc(C(O)P(=O)(OC2CCCCC2)OC2CCCCC2)cc1 (centres undefined)	22	·	-8	35*	-15	27
O=C(O)CSc1cc(C(=O)c2cc(F)ccc2O)cn2c(=O)c3c(-c4ccccc4)csc3nc12	-1	·	3	12	104*	8
O=C1NC(c2ccccc2Cl)=N/C1=C/c1ccco1	14	·	-47	12	61*	9
Cc1ccc(N2C(=O)CC(NNC(=O)c3cccc(S(=O)(=O)N4CCCC4)c3)C2=O)cc1 (centres undefined)	-7	-3	-22	5	-2	4
CN(C)/C=C1\SC(=S)N(c2ccc(F)cc2)C1=O	2	·	-35	8	16	10
Cc1ccc2nc(NC(=O)c3cc(-c4ccco4)nc4ccccc34)sc2c1	2	0	53*	2	42	1
O=C(c1ccccc1)N1CCN(C2CCCCCC2)CC1	-14	-1	66*	4	27	4
CCN1C/C(=C/c2sccc2C)c2nc3ccccc3c(C(=O)O)c2C1	12	·	-14	16	18	10
Cc1cc(C)cc(N(C(C)C(=O)N2CCOCC2)S(C)(=O)=O)c1 (centres undefined)	0	-1	53*	0	10	9
O=[N+]([O-])c1ccccc1CN1CCN(Cc2ccccn2)CC1	4	0	59*	5	34	4
Cc1cccc(N=C2NC(=O)/C(=C/c3cccn3C)S2)c1C	-30	·	-105	-24	30	-32
O=S(=O)(Nc1ccc(S(=O)(=O)N2CCCC2)cc1)c1ccc(F)cc1F	1	·	·	·	·	·
O=C(CCl)Nc1nc(-c2ccco2)c(-c2ccco2)s1	-5	5	-11	9	53*	12
CCCCC[C@H](O)/C=C/[C@H]1C=CC(=O)[C@@H]1C/C=C\CCCC(=O)O	·	-3	42	·	69*	·
CN1CCN(CCc2nc3cc(NC(=O)COc4ccc([N+](=O)[O-])cc4)ccc3n2C)CC1	6	·	·	3	·	3
CNC[C@H]1Oc2c(NS(=O)(=O)c3ccc(OC)cc3)cccc2C(=O)N([C@H](C)CO)C[C@H]1C	-10	·	·	·	·	·
CCN(CC)S(=O)(=O)c1ccc(NC(=O)Nc2cccc(C(F)(F)F)c2)cc1	6	0	101*	-1	3	-6
O=C(Nc1ccc(N2CCOCC2)cc1)c1cnsn1	·	0	-3	·	23	·
CC[C@H](C)/C=C(C)/C=C/C(=O)Cc1cc(O)c(C)c(O)c1C=O	17	·	-75	18	18	22
Cc1ccc(NC(=O)CN2CCOCC2)cc1C	6	·	·	3	·	-4
Cc1ccc(OCC(=O)Nc2ccc(N3CCCC3)cc2)cc1C	-1	1	-7	5	81*	9
O=[N+]([O-])c1ccccc1/C=N/n1c(-c2cccnc2)n[nH]c1=S	8	-9	-37	-24	46	-17
O=C(Nc1nc2n(n1)C(c1ccccc1)C=C(c1ccccc1)N2)c1ccco1 (centres undefined)	12	-5	-49	27	12	40*
O=C(NNC(=O)c1ccc(O)cc1O)c1ccc(Cl)cc1	-4	6	56*	-1	31	-1
SMILES	GLD-1 RNA inh	Mcl-1 Bim block	Mcl1 Bid PPI	BCLXL inh	Mcl1 Noxa PPI	MCL1-BIM inh
CCC(Oc1ccc(Br)cc1Cl)C(=O)Nc1nnc(C2CC2)s1 (centres undefined)	3	·	·	4	·	4
Cc1ccc(CC(=O)NCCCc2ccccc2)cc1	7	0	-26	1	-1	-4
CCOc1cc(N2CCOCC2)c(OCC)cc1NC(=O)CCS(=O)(=O)c1ccc(Cl)cc1	-1	0	101*	8	19	0
Cc1cccc(NC(=S)N2CCC(NC(=O)c3cccc(F)c3)CC2)c1	10	·	·	10	·	16
O=C(CC1CCCC1)Nc1cc(S(=O)(=O)N2CCOCC2)ccc1O	1	·	·	5	·	-1
O=C(O)CCc1ccc(-c2ccc(Cl)cc2)o1	8	-2	95*	7	18	6
COc1cc(/C=C2\SC(=Nc3ccccc3)N(CCc3c[nH]c4ccccc34)C2=O)ccc1OC(C)C(=O)O (centres undefined)	5	0	-6	8	51*	10
Cc1ccc(C)c(OCc2nnc(NC(=O)c3ccc4c(c3)OCO4)s2)c1	-6	·	-50	-1	-104	5
Cc1ccc(C(=O)C2C(c3cccs3)NC(=O)NC2(O)C(F)(F)F)cc1 (centres undefined)	-1	-3	63*	7	12	2
O=C(N1CCN(c2ccccc2F)CC1)C1(c2cccs2)CCOCC1	5	-5	-40	1	13	-7
CCCCn1c(N)c(N(CCC(C)C)C(=O)COC(=O)c2cccnc2Cl)c(=O)[nH]c1=O	1	·	·	-9	·	-10
Cc1ccc(C(=O)N/C(=C\c2ccc(-c3ccccc3[N+](=O)[O-])o2)C(=O)NCCCN2CCOCC2)cc1	18	·	·	32*	·	27
CC(C)[C@H](NC(=O)c1ccccc1F)C(=O)NCc1ccc(S(N)(=O)=O)cc1	1	·	·	4	·	1
O=C(O)c1cc(Cl)c2c(c1)[C@@H]1C=CC[C@@H]1[C@H](c1ccc(S(=O)(=O)N3CCOCC3)cc1)N2	15	0	-7	40*	23	48*
COc1ccc(/C=N/Nc2nc(-c3ccc(C)cc3)c(NC(C)=O)s2)cc1OC	-16	·	-33	-2	57*	-6
Cc1nnc(NC(=O)COc2ccc3c(C)cc(=O)oc3c2)s1	0	-2	-33	5	79*	23
O=C1c2cccnc2C(Nc2ccc(F)c(Cl)c2)N1Cc1cccs1 (centres undefined)	-5	0	52*	5	31	10
NC(=O)COc1c(-c2ccccc2)oc2ccccc2c1=O	2	3	97*	10	17	8
CC(=O)c1ccc2noc(-c3ccc(Cl)cc3)c2c1	7	1	-34	3	5	2
Nc1ccc(Nc2ccccc2)c(Cl)c1	8	-2	-102	4	20	16
C/C(=N\NC(=O)c1cc(O)ccc1O)c1cccc(NC(=O)c2cccc(Cl)c2)c1	0	·	·	16	·	38
CCO[C@H]1OC(C(N)=O)=C[C@@H](c2ccccc2)[C@@H]1CCCO	6	-1	51*	6	-15	2
CCCCCCNC1=NCCS1	-4	-1	-9	1	12	0
COCCNC(=O)c1cc2c(=O)n3cccc(C)c3nc2n1C	2	·	·	1	·	-1
CN1CCN(S(=O)(=O)c2ccc(NC(=S)NC(=O)c3ccccc3)cc2)CC1	-9	-2	-28	-12	13	-9
